The panel holds about 83,000 compounds, 20% with a hit somewhere; the sample as a whole holds those more often.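 Percent growth is the endpoint: 0 to 100 indicates growth inhibition (40 means 60% inhibition), 0 means no net growth, and negative values indicate cell death.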 A number with no mark means an inactive call. Active and inactive are the calls of the source. The calls were made as follows: active = growth percent below 10; inactive = the rest.
test system: DU-145 prostate; test: NCI-60 one-dose screen, 48 h (100 = growth as untreated, 0 = no growth, -100 = all killed); conditions: 10 µM unless noted

| Structure (SMILES) | growth |
| --- | --- |
| CN(c1ncccc1CNc1nc(Nc2ccc3c(c2)CC(=O)N3)ncc1C(F)(F)F)S(C)(=O)=O | 11.2% |
| COc1cc2nccc(Oc3ccc(NC(=O)Nc4cc(C)on4)c(Cl)c3)c2cc1OC | 31.2% |
| COc1cccc(Nc2ncnn3ccc(CN4CC[C@@H](N)[C@H](O)C4)c23)c1 | 27.1% |
| Cc1nc2cc(-c3nn(C(C)C)c4ncnc(N)c34)ccc2o1 | 1.98% (active) |
| C[C@@H](N)c1ccc(C(=O)Nc2ccnc3[nH]ccc23)cc1 | 52.3% |
| NC(=O)c1c(OCc2c(F)cc(Br)cc2F)nsc1NC(=O)NCCCCN1CCCC1 | 22.6% |
| CC(=O)OC(C(=O)c1ccccc1)c1ccccc1 (centres undefined) | 111% |
| O=C1NC(=O)[C@@H](c2cn3c4c(cccc24)CCC3)[C@@H]1c1c[nH]c2ccccc12 | 15% |
| CCN(CC)c1cc2oc3cc(N)cc(=N)c-3nc2cc1C | 85.7% |
| CC(=O)C1CC(C)CCC1C(C)C (centres undefined) | 111% |
| CCN1CCN(Cc2ccc(-c3cc4c(N[C@H](C)c5ccccc5)ncnc4[nH]3)cc2)CC1 | 40.5% |
| O=c1[nH]c([C@@H]2CCCN2)nc2c1oc1ccc(Cl)cc12 | 73.1% |
| C=CC(=O)Nc1cccc(Oc2nc(Nc3ccc(N4CCN(C)CC4)cc3)nc3ccsc23)c1 | -48.4% (active) |
| CCS(=O)(=O)N1CCN(c2ccc(Nc3ncc(C(N)=O)c(NC4CC4)n3)cc2)CC1 | 88.5% |
| O=C(COc1ccc(/C=C2\Cc3ccc(Cl)cc3C2=O)cc1)Nc1nccs1 | 118% |
| CC(C)(C)c1cnc(CSc2cnc(NC(=O)C3CCNCC3)s2)o1 | 7.26% (active) |
| CS(=O)(=O)CCNCc1ccc(-c2ccc3ncnc(Nc4ccc(OCc5cccc(F)c5)c(Cl)c4)c3c2)o1 | 12% |
| Cc1cc(O)cc(-c2c(-c3ccnc(-c4cccnc4)c3)cnn2C)c1 | 70.4% |
| CN1CCN(c2nc(C3=C(c4c[nH]c5ccccc45)C(=O)NC3=O)c3ccccc3n2)CC1 | 90.5% |
| CC(=O)NCC(=O)N1[C@@H]2CC[C@H]1c1ccc(Nc3ncc(C(F)(F)F)c(NC4CCC4)n3)cc12 | 41.7% [2.5 µM] |
| Cc1cc([C@@H](C)Nc2ccccc2C(=O)O)c2nc(N3CCOCC3)cc(=O)n2c1 | 57.2% |
| Cc1cc(Oc2ccccc2)ccc1Nc1ncnc2ccc(-c3cnc(Cl)c(NS(C)(=O)=O)c3)cc12 | 32.1% |
| CCN(CC)CCNC(=O)c1c(C)[nH]c(/C=C2\C(=O)Nc3ccc(F)cc32)c1C | 33.2% |
| O=C(Nc1cnn2ccc(N3CCC[C@@H]3c3cc(F)ccc3F)nc12)N1CC[C@H](O)C1 | 110% |
| COc1ccc(F)c(F)c1C(=O)c1cnc(NC2CCN(S(C)(=O)=O)CC2)nc1N | 10.3% |
| CN1C/C=C\CCOc2cccc(c2)-c2ccnc(n2)Nc2cccc(c2)C1 | 5.04% (active) |

test system: K-562 leukemia; test: as above; conditions: 10 µM unless noted

| Structure (SMILES) | growth |
| --- | --- |
| COCc1c(-c2ccc(NC(=O)Nc3cc(C(F)(F)F)ccc3F)c(F)c2)c2c(N)ncnn2c1CN1CCOCC1 | 1.74% (active) |
| COC(=O)[C@@H](NC(=O)[C@@H](OC)[C@@H]1Cc2cc3cc(OC4CC(OC5CC(O)C(O)C(C)O5)C(O)C(C)O4)c(C)c(O)c3c(O)c2C(=O)[C@H]1OC1CC(OC2CC(OC3CC(C)(O)C(O)C(C)O3)C(O)C(C)O2)C(O)C(C)O1)C(C)C (some centres undefined) | 5.81% (active) |
| Cc1ccc(Nc2nccc(N(C)c3ccc4c(C)n(C)nc4c3)n2)cc1S(N)(=O)=O | 7.01% (active) |
| CCN(CCO)CCCOc1ccc2c(Nc3cc(CC(=O)Nc4cccc(F)c4)[nH]n3)ncnc2c1 | 32% |
| COc1ccc(Cc2cc(-c3ccccc3C)n[nH]c2=O)cc1 | 110% |
| Clc1ccc(C(Cn2ccnc2)OCc2ccsc2Cl)c(Cl)c1 (centres undefined) | 16% |
| COc1ccc(/C(C)=C(\c2ccc(Cl)cc2)c2ccc(OCCN3CCCCCC3)cc2)cc1 | 10.4% |
| CCCCCc1ccc(C)cc1OC(=O)CCl | 98.8% |
| COc1ccc(-c2ccc3ncc4c(c3c2)n(-c2ccc(N3CCNCC3)c(C(F)(F)F)c2)c(=O)n4C)cn1 | -48.2% (active) |
| COc1cc(OC)c(/C=C/S(=O)(=O)Cc2ccc(OC)c(NCC(=O)O)c2)c(OC)c1 | 8.38% (active) |
| COC1CCC(N2C(=O)CNc3ncc(-c4ccc(C(C)(C)O)nc4)nc32)CC1 (centres undefined) | 4.22% (active) |
| C[C@@H](Oc1cc(-n2cnc3ccc(CN4CCN(C)CC4)cc32)sc1C(N)=O)c1ccccc1C(F)(F)F | 6.08% (active) |
| CN(c1ncccc1CNc1nc(Nc2ccc3c(c2)CC(=O)N3)ncc1C(F)(F)F)S(C)(=O)=O | 4.58% (active) |
| COc1cc2nccc(Oc3ccc(NC(=O)Nc4cc(C)on4)c(Cl)c3)c2cc1OC | 5.94% (active) |
| COc1cccc(Nc2ncnn3ccc(CN4CC[C@@H](N)[C@H](O)C4)c23)c1 | 2.52% (active) |
| Cc1nc2cc(-c3nn(C(C)C)c4ncnc(N)c34)ccc2o1 | 10.4% |
| C[C@@H](N)c1ccc(C(=O)Nc2ccnc3[nH]ccc23)cc1 | 63.7% |
| NC(=O)c1c(OCc2c(F)cc(Br)cc2F)nsc1NC(=O)NCCCCN1CCCC1 | -46.8% (active) |
| CC(=O)OC(C(=O)c1ccccc1)c1ccccc1 (centres undefined) | 96.5% |

| Structure (SMILES) | growth |
| --- | --- |
| O=C1NC(=O)[C@@H](c2cn3c4c(cccc24)CCC3)[C@@H]1c1c[nH]c2ccccc12 | 9.6% (active) |
| CCN(CC)c1cc2oc3cc(N)cc(=N)c-3nc2cc1C | 24.9% |
| CC(=O)C1CC(C)CCC1C(C)C (centres undefined) | 77% |
| CCN1CCN(Cc2ccc(-c3cc4c(N[C@H](C)c5ccccc5)ncnc4[nH]3)cc2)CC1 | 5.11% (active) |
| O=c1[nH]c([C@@H]2CCCN2)nc2c1oc1ccc(Cl)cc12 | 43% |
| C=CC(=O)Nc1cccc(Oc2nc(Nc3ccc(N4CCN(C)CC4)cc3)nc3ccsc23)c1 | -25.6% (active) |
| CCS(=O)(=O)N1CCN(c2ccc(Nc3ncc(C(N)=O)c(NC4CC4)n3)cc2)CC1 | 56.4% |
| O=C(COc1ccc(/C=C2\Cc3ccc(Cl)cc3C2=O)cc1)Nc1nccs1 | 121% |
| CC(C)(C)c1cnc(CSc2cnc(NC(=O)C3CCNCC3)s2)o1 | 4.07% (active) |
| CS(=O)(=O)CCNCc1ccc(-c2ccc3ncnc(Nc4ccc(OCc5cccc(F)c5)c(Cl)c4)c3c2)o1 | -22.7% (active) |
| Cc1cc(O)cc(-c2c(-c3ccnc(-c4cccnc4)c3)cnn2C)c1 | 57.8% |
| CN1CCN(c2nc(C3=C(c4c[nH]c5ccccc45)C(=O)NC3=O)c3ccccc3n2)CC1 | 66.5% |
| CC(=O)NCC(=O)N1[C@@H]2CC[C@H]1c1ccc(Nc3ncc(C(F)(F)F)c(NC4CCC4)n3)cc12 | 44.8% [2.5 µM] |
| Cc1cc([C@@H](C)Nc2ccccc2C(=O)O)c2nc(N3CCOCC3)cc(=O)n2c1 | 66.9% |
| Cc1cc(Oc2ccccc2)ccc1Nc1ncnc2ccc(-c3cnc(Cl)c(NS(C)(=O)=O)c3)cc12 | 54.3% |
| CCN(CC)CCNC(=O)c1c(C)[nH]c(/C=C2\C(=O)Nc3ccc(F)cc32)c1C | -22.3% (active) |
| O=C(Nc1cnn2ccc(N3CCC[C@@H]3c3cc(F)ccc3F)nc12)N1CC[C@H](O)C1 | 74.8% |
| COc1ccc(F)c(F)c1C(=O)c1cnc(NC2CCN(S(C)(=O)=O)CC2)nc1N | 5.89% (active) |
| CN1C/C=C\CCOc2cccc(c2)-c2ccnc(n2)Nc2cccc(c2)C1 | -18.5% (active) |
